14 compounds from ChEMBL document CHEMBL3433997, “St. Jude Leishmania screening dataset” (2016) can be followed below.

What all share (assay type): functional
Experiment [1] addresses Solute carrier family 2, facilitated glucose transporter member 1 (Homo sapiens) (UniProt P11166). The experiment is described as follows: ST_JUDE_LEISH: Cytotoxicity at 2uM final concentration against transgenic Leishmania Mexicana promastigotes LmGLUT1 that are glucose transport deficient and complemented with the human glucose transporter GLUT1. Activity is measured by DNA content using SYBR green in vitro.

The target in experiment [2] is Hexose transporter 1 (Plasmodium falciparum) (UniProt O97467). In words: ST_JUDE_LEISH: Cytotoxicity at 2uM final concentration against transgenic Leishmania Mexicana promastigotes LmPfHT that are glucose transport deficient and complemented with the Plasmodium falciparum hexose transporter. Activity is measured by DNA content using SYBR green in vitro.
In experiment [3] the target is Glucose transporter (Leishmania mexicana) (UniProt O61059). The experiment is described as follows: ST_JUDE_LEISH: Cytotoxicity at 2uM final concentration against transgenic Leishmania Mexicana promastigotes LmGT2 that are glucose transport deficient and complemented with the L. Mexicana glucose transporter 2. Activity is measured by DNA content using SYBR green in vitro.

Solute carrier family 2, facilitated glucose transporter member 1 (Homo sapiens), sequence (P11166 whole entry): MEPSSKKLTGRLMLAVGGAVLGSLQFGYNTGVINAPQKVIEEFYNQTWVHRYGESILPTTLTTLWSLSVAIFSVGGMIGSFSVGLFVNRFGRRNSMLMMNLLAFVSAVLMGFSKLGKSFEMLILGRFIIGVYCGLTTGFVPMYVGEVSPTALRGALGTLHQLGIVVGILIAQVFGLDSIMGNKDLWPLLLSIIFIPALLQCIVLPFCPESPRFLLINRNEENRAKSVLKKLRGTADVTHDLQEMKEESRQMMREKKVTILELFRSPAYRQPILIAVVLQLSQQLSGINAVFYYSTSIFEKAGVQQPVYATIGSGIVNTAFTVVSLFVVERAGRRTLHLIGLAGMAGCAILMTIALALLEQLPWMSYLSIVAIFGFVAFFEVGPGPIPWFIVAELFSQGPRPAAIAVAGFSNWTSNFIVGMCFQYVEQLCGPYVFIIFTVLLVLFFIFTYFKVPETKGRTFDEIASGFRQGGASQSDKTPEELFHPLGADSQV

Consider `OCCN1CCN(Cc2ccc(-c3ccc(-c4nc5ccccc5[nH]4)cc3)cc2)CC1`, for which the values for the inhibition in experiment [1], in experiment [2] and in experiment [3] were 12.1%, 9.51% and 7.18%, respectively.

With `N=C(N)NC(=O)Nc1cc(F)c(Cl)c(Br)c1`, the inhibition in experiment [1] was 3.49%; in experiment [2], 4.05%; in experiment [3], -2.83%.

`Nc1ncc(Cc2ccc3c(ccc4ccccc43)c2)c(N)n1`: the inhibition in experiment [1] was found to be 14.2%; in experiment [2], 12.7%; in experiment [3], 11.9%.

As for `Cc1ccc(NC(=O)c2ccc(N3CCN(c4ccncc4)CC3)cn2)cc1F`, the inhibition in experiment [1] was 109%; in experiment [2], 95.4%; in experiment [3] it was 102%.

Regarding `CNC(=N)c1ccc(NC(=O)Nc2ccc(C(=N)NC)cc2)cc1`, the inhibition worked out at 4.64% in experiment [1], 1.88% in experiment [2] and 3.62% in experiment [3].

Consider `Cc1nc2ccc([N+](=O)[O-])cc2c(=O)n1OCc1ccccc1`, for which the figures for the inhibition in experiment [1], in experiment [2] and in experiment [3] were 2.26%, 2.03% and 2.66%, respectively.

For `Cc1cccc(Cn2ccc3c(N)nc(N)nc32)c1`, the inhibition in experiment [1] came to 4.57%; in experiment [2] it was 3.14%; in experiment [3] it was 3.04%.

For `CCOc1ccc(C(C)NC(=O)Cc2ccccc2F)cc1OCC` (configuration not stated), the results for the inhibition in experiment [1], in experiment [2] and in experiment [3] were 3.49%, 2.75% and -0.15%, respectively.

As to `Cn1cc(-c2ccnc3[nH]c(-c4cccc(CNC5CCC(O)CC5)c4)cc23)cn1` (configuration not stated), the inhibition in experiment [1] came out at 0.39%; in experiment [2], 1.89%; in experiment [3], 3.37%.

Take `CCC(C)NC(=O)CN1CN(c2ccccc2)C2(CCN(C(=O)c3ccc4ccccc4c3)CC2)C1=O` (configuration not stated): the inhibition was 0.98% in experiment [1], -0.53% in experiment [2] and -0.96% in experiment [3].

Turning to `O=C(Nc1ccc(Cl)cc1)Nc1ccc(-c2csc(-c3nc4ccccc4[nH]3)c2)cc1`, the inhibition in experiment [1] came to 0.59%; in experiment [2], 1.1%; in experiment [3], 0.83%.

Regarding `CCN(CC)CCNC(=O)/C(=C/C=C/c1cc2cc(Cl)c(Cl)cc2[nH]1)OC`, the inhibition in experiment [1] is 2.44%; in experiment [2], -0.18%; in experiment [3] it was -1.46%.

In the case of `COc1ccc(Nc2nccc(NCCNC(=O)Nc3ccccc3F)n2)cc1`, the inhibition was 2.23% in experiment [1], 3.75% in experiment [2] and -0.4% in experiment [3].

With `Cc1cccc(C(=O)Nc2ccnc(N(C)CCCN(C)Cc3cccc(O)c3)c2)c1`, the figures for the inhibition in experiment [1], in experiment [2] and in experiment [3] were -1.6%, 1.08% and -0.23%, respectively.

By inhibition is commonly meant the relative decrease from the control value, in per cent.
